Measurements taken from PubChem BioAssay AID1224921 (Broad Institute, 2016).
The campaign covered roughly 1,400 compounds. About 350 (25%) were called active. Inconclusive results (about 2%) are left out. How the calls were made is not given here. A selection follows. Potency and affinity values are given separately.

Assay: C. difficile growth inhibition, confirmation, 4-point retest (AID 1224921);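 further: plate controls were DMSO wells for no effect and levofloxacin 16 µg/mL wells for full effect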
Details: Clostridioides difficile clinical isolate growth, OD600, 24 h, stronger effect = lower value; at 30 µM unless noted
With `CNC[C@@H]1Oc2cc(C#CCC3CCCC3)ccc2S(=O)(=O)N([C@H](C)CO)C[C@H]1C` the max activity was 18.8% [at 8 µM] (inactive). In the case of `CCS(=O)(=O)Nc1ccc2c(c1)C(=O)N(C)C[C@H](OC)[C@H](C)CN(C)[C@H](C)CO2`, the max activity is reported as -7.51% [at 1.95 µM] (inactive). In the case of `CCCC#Cc1ccc2c(c1)O[C@H](CN(C)Cc1ccncc1)[C@@H](C)CN([C@@H](C)CO)S2(=O)=O`, the max activity is reported as 18.4% (inactive). With `CO[C@@H]1CN(C)C(=O)c2ccc(NC(=O)C3CCC3)cc2OC[C@@H](C)N(S(=O)(=O)c2ccc(Cl)cc2)C[C@H]1C` the max activity was -9.7% [at 2.1 µM] (inactive). For `C[C@H](CO)N1C[C@H](C)[C@@H](CN(C)C(=O)Nc2ccc3c(c2)OCO3)Oc2cc(C#Cc3cccnc3)ccc2S1(=O)=O`, the max activity was -15.3% [at 8 µM] (inactive). In the case of `CN(C)C(=O)C[C@@H]1CC[C@H](NC(=O)c2ccc(F)cc2)[C@H](CO)O1`, the max activity is reported as -7.24% [at 1.95 µM] (inactive). For `O=C(N[C@H]1CC[C@@H](CCNS(=O)(=O)Cc2ccccc2)O[C@@H]1CO)c1ccc2c(c1)OCO2`, the max activity was 16.7% (inactive). For `C[C@@H](NC(=O)C[C@@H]1C=C[C@@H](NC(=O)C2CCC2)[C@H](CO)O1)c1ccccc1`, the max activity was -14.9% (inactive). In the case of `COc1ccc(C(=O)Nc2ccc3c(c2)OC[C@@H](C)N(C(=O)C2CC2)C[C@@H](C)[C@H](OC)CN(C)C3=O)cc1`, the max activity is reported as 3.99% [at 35 µM] (inactive). In the case of `CO[C@H]1CN(C)C(=O)c2ccc(NC(=O)c3ccccc3F)cc2OC[C@H](C)N(CC2CC2)C[C@H]1C`, the max activity is reported as -14.6% [at 1.95 µM] (inactive). For `C[C@@H]1CN([C@@H](C)CO)C(=O)Cc2cc(NS(C)(=O)=O)ccc2O[C@@H]1CN(C)Cc1ccc(-c2ccccc2)cc1`, the max activity was 21.7% (inactive). In the case of `CNC[C@@H]1Oc2cc(-c3ccccc3F)ccc2S(=O)(=O)N([C@H](C)CO)C[C@H]1C`, the max activity is reported as 24.6% (inactive). For `O=C(Cc1ccncc1)NCC[C@H]1CC[C@H](NC(=O)C2CCC2)[C@H](CO)O1`, the max activity was -8.69% [at 1.95 µM] (inactive). In the case of `O=C(Cc1ccncc1)NCC[C@H]1CC[C@H](NC(=O)C2CCC2)[C@@H](CO)O1`, the max activity is reported as -8.1% [at 35 µM] (inactive). For `O=C(Cc1ccncc1)NCC[C@@H]1CC[C@H](NC(=O)C2CCC2)[C@@H](CO)O1`, the max activity was -11.9% [at 0.5 µM] (inactive). In the case of `CN(C)C(=O)C[C@@H]1CC[C@H](NC(=O)c2ccc(F)cc2)[C@@H](CO)O1`, the max activity is reported as 5.78% [at 8 µM] (inactive). With `COc1ccc(-c2ccc3c(c2)O[C@H](CN(C)Cc2cccnc2)[C@@H](C)CN([C@H](C)CO)S3(=O)=O)cc1` the max activity was 25.8% (inactive). With `C[C@@H]1CN([C@H](C)CO)C(=O)Cc2cc(NC(=O)c3ccncc3)ccc2O[C@H]1CN(C)Cc1ccc(Cl)c(Cl)c1` the max activity was 5.9% [at 35 µM] (inactive). With `O=C(N[C@@H]1C=C[C@H](CC(=O)N2CCOCC2)O[C@@H]1CO)c1cccc(F)c1` the max activity was 9.1% [at 8 µM] (inactive). With `CCCC(=O)Nc1ccc2c(c1)C(=O)N(C)C[C@H](OC)[C@@H](C)CN(CC1CCOCC1)[C@H](C)CO2` the max activity was -10.3% (inactive). With `O=C(C[C@H]1C[C@H]2c3cc(NS(=O)(=O)c4ccc(F)cc4)ccc3O[C@H]2[C@H](CO)O1)NCc1ccc(-c2ccccc2)cc1` the max activity was -6.35% [at 1.95 µM] (inactive). With `COCC(=O)N1[C@@H]2c3ccc(-c4ccncc4)c(=O)n3C[C@@H]2[C@@H](CO)[C@@H]1C(=O)Nc1ccccc1` the max activity was -4.68% [at 0.5 µM] (inactive). In the case of `C[C@H](NC(=O)C[C@@H]1C[C@@H]2c3cc(NC(=O)NC4CCCCC4)ccc3O[C@@H]2[C@H](CO)O1)c1ccccc1`, the max activity is reported as -12.5% [at 1.95 µM] (inactive). For `C[C@H](CO)N1C[C@H](C)[C@@H](CN(C)Cc2ccc(C(F)(F)F)cc2)Oc2ccc(N(C)C)cc2CC1=O`, the max activity was 14% [at 8 µM] (inactive). In the case of `C[C@H](CO)N1C[C@H](C)[C@@H](CN(C)Cc2ccccc2)Oc2ccc(N(C)C)cc2CC1=O`, the max activity is reported as 18.1% (inactive). For `C[C@@H]1CN([C@H](C)CO)C(=O)Cc2cc(N(C)C)ccc2O[C@@H]1CN(C)Cc1ccc(Oc2ccccc2)cc1`, the max activity was 27.6% [at 35 µM] (inactive). With `C[C@@H]1CN([C@@H](C)CO)C(=O)Cc2cc(N(C)C)ccc2O[C@@H]1CN(C)Cc1ccc(Oc2ccccc2)cc1` the max activity was 32.7% (inactive). For `C[C@@H]1CN([C@@H](C)CO)C(=O)Cc2cc(NC(=O)C3CC3)ccc2O[C@@H]1CN(C)Cc1ccc(Oc2ccccc2)cc1`, the max activity was 32.9% (inactive). With `C[C@@H]1CN([C@H](C)CO)C(=O)Cc2cc(N(C)C)ccc2O[C@@H]1CN(C)Cc1ccc(-c2ccccc2)cc1` the max activity was 13.4% [at 8 µM] (inactive). With `C[C@@H]1CN([C@H](C)CO)S(=O)(=O)c2ccc(C#Cc3ccccc3)cc2O[C@H]1CN(C)C(=O)Nc1ccccc1` the max activity was 8.1% [at 8 µM] (inactive). In the case of `C[C@H](CO)N1C[C@H](C)[C@@H](CN(C)CC2CC2)Oc2cc(-c3ccc(F)cc3)ccc2S1(=O)=O`, the max activity is reported as 38% (inactive). In the case of `CN(C)CC(=O)N1[C@H](C#N)[C@H](c2ccc(C#CC3CCCCC3)cc2)[C@@H]1CO`, the max activity is reported as 14.2% [at 8 µM] (inactive). In the case of `CN(C)CC(=O)N1[C@@H](C#N)[C@H](c2ccc(C#CC3CCCCC3)cc2)[C@@H]1CO`, the max activity is reported as 22.7% [at 8 µM] (inactive). For `N#C[C@H]1[C@@H](c2ccc(C#CC3CCCCC3)cc2)[C@@H](CO)N1S(=O)(=O)c1ccccc1`, the max activity was 31.9% [at 8 µM] (inactive). With `CCCC#Cc1ccc([C@H]2[C@@H](CO)N(C(=O)C3CCCCC3)[C@H]2C#N)cc1` the max activity was 25.3% [at 8 µM] (inactive). For `Cc1ccccc1S(=O)(=O)N1[C@H](C#N)[C@@H](c2ccc(C#CC3CC3)cc2)[C@@H]1CO`, the max activity was 26.6% [at 7.5 µM] (inactive). In the case of `N#C[C@H]1[C@@H](c2ccc(C#CC3CCCC3)cc2)[C@@H](CO)N1S(=O)(=O)Cc1ccccc1`, the max activity is reported as 29.9% [at 8 µM] (inactive). For `CCCC(=O)Nc1ccc2c(c1)C(=O)N(C)C[C@@H](OC)[C@H](C)CN(CC1CCOCC1)[C@H](C)CO2`, the max activity was -10.1% (inactive). With `CCC(=O)N[C@@H]1C=C[C@H](CC(=O)OC)O[C@H]1CO` the max activity was -12.4% (inactive). In the case of `CN1CCN(C(=O)C[C@H]2C[C@H]3c4cc(NC(=O)Cc5ccncc5)ccc4O[C@H]3[C@H](CO)O2)CC1`, the max activity is reported as 13.8% (inactive). With `C[C@H](CO)N1C[C@H](C)[C@H](CN(C)Cc2ccc(C(F)(F)F)cc2)OCCCC[C@H](C)Oc2ccc(NC(=O)CCCN(C)C)cc2C1=O` the max activity was 31.1% (inactive). In the case of `C[C@@H]1CN([C@@H](C)CO)C(=O)c2cc(/C=C/c3ccccc3)cnc2O[C@H]1CN(C)C(=O)NC1CCCCC1`, the max activity is reported as -30.5% [at 8 µM] (inactive). For `CCCN1C[C@@H](C)[C@H](OC)CN(C)C(=O)c2cc(NC(=O)COC)ccc2OC[C@@H]1C`, the max activity was 15% (inactive). For `COc1cccc(S(=O)(=O)Nc2ccc3c(c2)[C@@H]2C[C@H](CC(=O)NC4CCCCC4)O[C@H](CO)[C@@H]2O3)c1`, the max activity was 27.9% (inactive). With `COc1ccccc1CNC(=O)C[C@@H]1C[C@@H]2c3cc(NC(=O)Nc4ccc(C(F)(F)F)cc4)ccc3O[C@@H]2[C@H](CO)O1` the max activity was 28.8% (inactive). For `COc1ccccc1CNC(=O)C[C@H]1C[C@H]2c3cc(NC(=O)Nc4ccc(C(F)(F)F)cc4)ccc3O[C@H]2[C@@H](CO)O1`, the max activity was 26.5% (inactive). With `COc1ccccc1CNC(=O)C[C@H]1C[C@@H]2c3cc(NC(=O)Nc4ccc(C(F)(F)F)cc4)ccc3O[C@@H]2[C@H](CO)O1` the max activity was 28% (inactive). With `CCCN1C[C@H](C)[C@H](OC)CN(C)C(=O)c2cc(NC(=O)c3cccc(F)c3)ccc2OC[C@H]1C` the max activity was 8.18% [at 8 µM] (inactive). In the case of `C[C@@H]1CN([C@H](C)CO)C(=O)c2ccccc2-c2ccccc2CO[C@H]1CN(C)C(=O)[C@H](C)c1ccccc1`, the max activity is reported as 15.9% (inactive). With `CC(C)CC#Cc1ccc2c(c1)O[C@@H](CN(C)CC1CCOCC1)[C@H](C)CN([C@H](C)CO)S2(=O)=O` the max activity was 29% (inactive). With `C[C@@H]1CN([C@H](C)CO)C(=O)Cc2cc(NC(=O)C3CC3)ccc2O[C@@H]1CN(C)Cc1ccc(Oc2ccccc2)cc1` the max activity was 25.1% (inactive). In the case of `COc1ccccc1C#Cc1ccc2c(c1)O[C@H](CN(C)Cc1cccnc1)[C@@H](C)CN([C@@H](C)CO)S2(=O)=O`, the max activity is reported as 53.8% (inactive). For `CCS(=O)(=O)Nc1ccc2c(c1)C(=O)N(C)C[C@H](OC)[C@@H](C)CN(CC1CCCC1)[C@@H](C)CO2`, the max activity was -15.1% [at 8 µM] (inactive). For `C[C@@H]1CN([C@@H](C)CO)S(=O)(=O)c2ccc(C#CC3CCCCC3)cc2O[C@@H]1CN(C)Cc1cccnc1`, the max activity was 69.7% (inactive). With `C[C@@H]1CN([C@H](C)CO)S(=O)(=O)c2ccc(-c3ccccc3)cc2O[C@H]1CN(C)Cc1ccncc1` the max activity was 33.9% (inactive). With `COc1ccccc1C#Cc1ccc2c(c1)O[C@@H](CN(C)Cc1cccnc1)[C@H](C)CN([C@@H](C)CO)S2(=O)=O` the max activity was 26.4% (inactive). For `CC(C)C#Cc1ccc([C@@H]2[C@@H](C#N)N(C(=O)C3CCC3)[C@H]2CO)cc1`, the max activity was 32.2% [at 8 µM] (inactive). In the case of `C[C@@H]1CN([C@@H](C)CO)S(=O)(=O)c2ccc(C3=CCCCC3)cc2O[C@H]1CN(C)Cc1ccncc1`, the max activity is reported as 29.4% (inactive). With `CCCC#Cc1ccc2c(c1)O[C@H](CN(C)Cc1ccncc1)[C@@H](C)CN([C@H](C)CO)S2(=O)=O` the max activity was 11.6% (inactive).
